HIV TAR-Tat = HIV-1 TAR-Tat binding disruption; z-score (no concentration beside the values); 100,000 compounds, 0.6% hits; HIV-1 TAR RNA, Tat peptide displacement FRET; stronger effect = higher value; active = z-score of 3 or more in at least 2 runs
CDC25B-CDK2 inh = human CDC25B-CDK2/CyclinA binding inhibition; HTRF CDC25B-CDK2/CyclinA binding, anti-His/anti-Flag; stronger effect = higher value; z-score (no concentration beside the values); 94,000 compounds, 0.72% hits; in the data active = z-score above about 3.2
* marks the source's active call; other numbers are inactive results. Compounds with a hit are over-represented: about 0.93% of the library has one in this group of screens.

Screening Cc1nc(-c2cccs2)c(CC(=O)N2CCCC2)s1 returned HIV TAR-Tat -0.62 and CDC25B-CDK2 inh -1.27.
CC(=O)N1c2ccc(S(=O)(=O)N3c4ccccc4CC3C)cc2CC1C (configuration not stated) was read as HIV TAR-Tat 0.07.
Screening CCOC(=O)c1cnc(SC)nc1C returned HIV TAR-Tat 0.71.
For Cc1ccc(C)c(Cn2cccc2CNS(=O)(=O)c2ccc(F)c(Cl)c2)c1 the results were HIV TAR-Tat 1.41.
Screening Cc1nn2c(=O)cc(CSc3ccccc3NC(=O)c3ccco3)nc2s1 returned HIV TAR-Tat -0.08.
`O=C(CN1CCN(c2ccccc2)CC1)N1N=C2c3ccccc3CCC2C1c1cccs1` (configuration not stated) gave CDC25B-CDK2 inh -1.28.
`COc1cc(C(=O)Nc2ccccc2SCCC#N)cc(OC)c1OC` gave CDC25B-CDK2 inh 0.31.
For O=C(c1cc(-c2ccc3c(c2)OCCO3)on1)N(Cc1ccc(F)cc1)Cc1ccco1 the results were HIV TAR-Tat -0.63 and CDC25B-CDK2 inh 2.04.
For CCCS(=O)(=O)N1CCCc2ccc(NS(=O)(=O)c3cc(F)ccc3F)cc21 the results were HIV TAR-Tat 7.25*.
For CSc1nc(C)cc(Nc2ccc(N3CCC(C)CC3)cc2)n1 the results were HIV TAR-Tat 0.65 and CDC25B-CDK2 inh -0.87.
`COc1ccccc1Nc1nc(-c2c(C)nc3ccccn23)cs1` gave HIV TAR-Tat 2.5 and CDC25B-CDK2 inh -1.83.
For O=C1O[C@H]([C@@H](O)CO)C(O)=C1O the results were HIV TAR-Tat 0.06.
Screening Cc1ccc2nc(NC3=NCN(CCN4CCOCC4)CN3)nc(C)c2c1 returned HIV TAR-Tat 2.35 and CDC25B-CDK2 inh 0.22.
O=C(Nc1ccc(Oc2cccc(C(F)(F)F)c2)nc1)c1ccc2c(c1)CCO2 was read as CDC25B-CDK2 inh -0.81.
For COc1ccc(Br)cc1C1CC(=O)N2CN(c3ccccc3F)CSC2=C1C#N (configuration not stated) the results were HIV TAR-Tat 0.18 and CDC25B-CDK2 inh 0.3.
`CCc1cc2c3c([nH]c2cc1S(=O)(=O)Nc1ccc(F)cc1F)CCCC3=O` gave HIV TAR-Tat 0.42.
For COc1ccc(Cl)cc1Nc1nc(-c2c(C)nc3ccccn23)cs1 the results were HIV TAR-Tat 8.26* and CDC25B-CDK2 inh 6.62.
Cc1occc1-c1nnc2sc(-c3ccc(-c4cccc(Cl)c4)o3)nn12 was read as HIV TAR-Tat 1.72 and CDC25B-CDK2 inh -0.12.
For Cc1ccc2c(C)nc(Nc3nc4c(c(=O)[nH]3)CCC4)nc2c1 the results were CDC25B-CDK2 inh 10.3*.
For COc1cc2occ(-c3cc4c(cc3OC)OCO4)c(=O)c2cc1OC the results were HIV TAR-Tat 0.74.
Cc1c(C(=O)N2CCN(CCc3ccncc3)CC2)oc2ccc(Br)cc12 was read as HIV TAR-Tat 1.68 and CDC25B-CDK2 inh 0.36.
Screening O=C(c1ccco1)N1CCN(C(=O)c2noc3c2CCCC3)CC1 returned HIV TAR-Tat 0.28.
Screening Cc1cc(C)nc(SN=C2C=C(Cl)C(=O)C(Cl)=C2)n1 returned CDC25B-CDK2 inh 15.5*.
Cc1cc2c(N)cccc2nn1 was read as CDC25B-CDK2 inh 17.2*.
For Cc1cc(Nc2ccc(C)c(F)c2)n2nc(-c3ccccc3)nc2n1 the results were HIV TAR-Tat -0.35.
`CN1CCc2c(sc(-n3cccc3)c2CNC(=O)Nc2cccc(Cl)c2)C1` gave HIV TAR-Tat -6.79.
Cc1sc2c(c1C)CSC(C(=O)NCCN1CCCC1)=C2 was read as HIV TAR-Tat 6.31*.
`Cc1nc2nc(-c3ccccc3)cc(=O)n2[nH]1` gave HIV TAR-Tat 0.51 and CDC25B-CDK2 inh -1.55.
For N#CC1=C2N=C(N)c3ccccc3N2C2=C(C(=O)CCC2)C1c1ccccc1F (configuration not stated) the results were HIV TAR-Tat -5.18 and CDC25B-CDK2 inh 17.9*.
For CCCCC1(C)OC(=O)C(=Cc2cc3c(cc2[N+](=O)[O-])OCO3)C(=O)O1 (configuration not stated) the results were CDC25B-CDK2 inh 20*.
Screening O=C(Nc1ccc(-c2nc3ccccc3o2)cc1)c1nc(-n2cnnc2)ccc1Br returned HIV TAR-Tat 7.19*.
Screening N#CC1=C2N=C(N)c3ccccc3N2C2=C(C(=O)CCC2)C1c1ccccc1Cl (configuration not stated) returned HIV TAR-Tat -1.24 and CDC25B-CDK2 inh -0.95.
Screening O=C1c2cc(O)cc(O)c2OC[C@@H]1c1ccc(O)c(O)c1 returned HIV TAR-Tat 22.7*.
`CN(C)c1cc(NCCN2CCCCC2)c2c3c(onc13)-c1ccccc1C2=O` gave HIV TAR-Tat 0.47 and CDC25B-CDK2 inh 2.59.
`CCC(C)NC(=O)Cc1noc2ccccc12` (configuration not stated) gave HIV TAR-Tat 0.82 and CDC25B-CDK2 inh -0.19.
`O=C(NCc1ccccc1)c1noc2c1CSc1ccccc1-2` gave HIV TAR-Tat 0.76 and CDC25B-CDK2 inh -0.02.
CC(C)Cc1ccc(S(=O)(=O)NCc2cccn2Cc2cccc(F)c2)cc1 was read as HIV TAR-Tat 0.44.
O=C(Nc1ccc2oc(-c3ccncc3)nc2c1)c1ccc(-c2ccc(F)cc2)o1 was read as CDC25B-CDK2 inh 0.01.

Screening results (PubChem BioAssay)
